Reference: PubChem BioAssay (NCI)
Compounds without any hit were thinned out: in the full panel of roughly 83,000, 20% have a hit.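 96-well plates, one dose, 48 hours. Percent growth reported; active if below 10.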 Activity calls are given as the source filed them.

These compounds were tested on HCT-116 colon (assay: NCI-60 one-dose screen, 48 h (100 = growth as untreated, 0 = no growth, -100 = all killed)). Conditions: 10 µM.
With `O=C(CCl)Nc1ccc2c(c1)C(=O)c1ccc(NC(=O)CCl)cc1C2=O` the growth was -79.8% (active).
With `N#C/C(=C\c1cc(O)c(O)c(O)c1)C(N)=O` the growth was 92.8% (inactive).
In the case of `CC(=O)OCCO`, the growth is reported as 103% (inactive).
With `O=C(NCc1ccco1)Nc1c(Cl)cc(Cl)cc1Cl` the growth was 95.5% (inactive).
With `O=C(O)CCCCNC(=O)c1ccccc1` the growth was 101% (inactive).
In the case of `S=c1[nH]ccn1-c1ccccc1Cl`, the growth is reported as 107% (inactive).
For `CN(C)c1ccc2oc(=O)c3ccccc3c2c1`, the growth was 83.2% (inactive).
`CCOC(=O)C(O)C(O)C(=O)OCC` (stereo unspecified) was tested, and the growth was 103% (inactive).
In the case of `O=C(O)C(Cc1ccccc1)C(=O)O`, the growth is reported as 96.8% (inactive).
In the case of `N#CCCN(CCCN1CCOCC1)CN1C(=O)c2ccccc2C1=O`, the growth is reported as 109% (inactive).
For `CCCCCCCCO`, the growth was 107% (inactive).
`CC1OC(Oc2c(-c3ccc(O)c(O)c3)oc3cc(O)cc(O)c3c2=O)C(O)C(O)C1O` (stereo unspecified) was tested, and the growth was 105% (inactive).
In the case of `CC(=Nc1ccccc1)C1=C(O)C(Cc2cccc(F)c2)NC1=O` (stereo unspecified), the growth is reported as 7.22% (active).
With `CCCC(=O)c1cc(C)ccc1OC` the growth was 107% (inactive).
With `O=C(CS)Nc1ccc2ccccc2c1` the growth was 94.6% (inactive).
For `CCCC1(c2ccccc2)NC(=O)NC1=O` (stereo unspecified), the growth was 99.3% (inactive).
With `CNS(=O)(=O)c1ccc(Cl)c(Cl)c1` the growth was 107% (inactive).
`CC1CC(O)CC(C)(C)C1` (stereo unspecified) was tested, and the growth was 99.8% (inactive).
`Cc1cc(N)c(S(=O)(=O)O)c(N)c1` was tested, and the growth was 91.9% (inactive).
In the case of `O=C(O)C(c1ccccc1)C(O)c1ccccc1` (stereo unspecified), the growth is reported as 105% (inactive).
With `COC1=CC(=O)c2nc(Cl)ccc2C1=O` the growth was -32.7% (active).
For `O=C1c2ccccc2C(=O)c2c1ccc(C(=O)O)c2[N+](=O)[O-]`, the growth was 104% (inactive).
In the case of `CSC(=N\N=C\c1ccc(N(C)C)cc1)/N=C/N(C)C`, the growth is reported as 102% (inactive).
`CC(C)=CC(=O)OC(=O)C=C(C)C` was tested, and the growth was 109% (inactive).
For `O=S(=O)(O)c1ccc(Cl)c(Cl)c1`, the growth was 105% (inactive).
With `COC(=O)Nc1cccc(Cl)c1OC` the growth was 107% (inactive).
With `CCOC(=O)c1coc(C(=O)OCC)c1C(=O)OCC` the growth was 115% (inactive).
For `COc1cc(C(=O)N/N=C/c2cccc([N+](=O)[O-])c2)cc(OC)c1OC`, the growth was 23.9% (inactive).
`N#CCCc1ccc(O)cc1` was tested, and the growth was 116% (inactive).
For `CCOC(=O)c1ccc(NC(=S)P(=O)(c2ccccc2)c2ccccc2)cc1`, the growth was 91.7% (inactive).
With `Clc1ccc(-c2n[nH]c3c2Cc2ccccc2-3)cc1Cl` the growth was 90.8% (inactive).
For `COc1cccc(Sc2ccc([N+](=O)[O-])c3no[n+]([O-])c23)c1`, the growth was -91.4% (active).
For `CC(C)COC(=O)COC(=O)OCCOCCOC(=O)OCC(=O)OCC(C)C`, the growth was 103% (inactive).
In the case of `CC(=O)Cc1ccc(-c2ccccc2)cc1`, the growth is reported as 103% (inactive).
In the case of `CCOc1ccc2[nH]c(=S)sc2c1`, the growth is reported as 105% (inactive).
For `CC1CC(O)C2C3(C)CCCC2(COC3=O)C12CCC1(CCOC1=O)O2` (stereo unspecified), the growth was 97.4% (inactive).
In the case of `COc1ccc(OC)c(/C=C2\CCc3ccccc3C2=O)c1`, the growth is reported as 19.3% (inactive).
With `Oc1ccccc1-c1nnco1` the growth was 106% (inactive).

The compounds below were run on HCC-2998 colon in the same assay as above. Conditions: 10 µM.
`O=C(CCl)Nc1ccc2c(c1)C(=O)c1ccc(NC(=O)CCl)cc1C2=O` was tested, and the growth was -77.8% (active).
In the case of `N#C/C(=C\c1cc(O)c(O)c(O)c1)C(N)=O`, the growth is reported as 98.3% (inactive).
With `CC(=O)OCCO` the growth was 111% (inactive).
In the case of `O=C(NCc1ccco1)Nc1c(Cl)cc(Cl)cc1Cl`, the growth is reported as 102% (inactive).
`O=C(O)CCCCNC(=O)c1ccccc1` was tested, and the growth was 94.3% (inactive).
`S=c1[nH]ccn1-c1ccccc1Cl` was tested, and the growth was 113% (inactive).
For `CN(C)c1ccc2oc(=O)c3ccccc3c2c1`, the growth was 88.5% (inactive).
For `CCOC(=O)C(O)C(O)C(=O)OCC` (stereo unspecified), the growth was 111% (inactive).
With `O=C(O)C(Cc1ccccc1)C(=O)O` the growth was 106% (inactive).
For `N#CCCN(CCCN1CCOCC1)CN1C(=O)c2ccccc2C1=O`, the growth was 101% (inactive).
For `CCCCCCCCO`, the growth was 103% (inactive).
`CC1OC(Oc2c(-c3ccc(O)c(O)c3)oc3cc(O)cc(O)c3c2=O)C(O)C(O)C1O` (stereo unspecified) was tested, and the growth was 110% (inactive).
`CC(=Nc1ccccc1)C1=C(O)C(Cc2cccc(F)c2)NC1=O` (stereo unspecified) was tested, and the growth was 26.9% (inactive).
For `CCCC(=O)c1cc(C)ccc1OC`, the growth was 111% (inactive).
In the case of `O=C(CS)Nc1ccc2ccccc2c1`, the growth is reported as 80.5% (inactive).
With `CCCC1(c2ccccc2)NC(=O)NC1=O` (stereo unspecified) the growth was 100% (inactive).
For `CNS(=O)(=O)c1ccc(Cl)c(Cl)c1`, the growth was 118% (inactive).
In the case of `CC1CC(O)CC(C)(C)C1` (stereo unspecified), the growth is reported as 109% (inactive).
For `Cc1cc(N)c(S(=O)(=O)O)c(N)c1`, the growth was 86.3% (inactive).
In the case of `O=C(O)C(c1ccccc1)C(O)c1ccccc1` (stereo unspecified), the growth is reported as 97.9% (inactive).
For `COC1=CC(=O)c2nc(Cl)ccc2C1=O`, the growth was 100% (inactive).
For `O=C1c2ccccc2C(=O)c2c1ccc(C(=O)O)c2[N+](=O)[O-]`, the growth was 106% (inactive).
In the case of `CSC(=N\N=C\c1ccc(N(C)C)cc1)/N=C/N(C)C`, the growth is reported as 108% (inactive).
In the case of `CC(C)=CC(=O)OC(=O)C=C(C)C`, the growth is reported as 117% (inactive).
With `O=S(=O)(O)c1ccc(Cl)c(Cl)c1` the growth was 104% (inactive).
In the case of `COC(=O)Nc1cccc(Cl)c1OC`, the growth is reported as 104% (inactive).
In the case of `CCOC(=O)c1coc(C(=O)OCC)c1C(=O)OCC`, the growth is reported as 108% (inactive).
`COc1cc(C(=O)N/N=C/c2cccc([N+](=O)[O-])c2)cc(OC)c1OC` was tested, and the growth was 52.7% (inactive).
For `N#CCCc1ccc(O)cc1`, the growth was 115% (inactive).
In the case of `CCOC(=O)c1ccc(NC(=S)P(=O)(c2ccccc2)c2ccccc2)cc1`, the growth is reported as 108% (inactive).
With `Clc1ccc(-c2n[nH]c3c2Cc2ccccc2-3)cc1Cl` the growth was 92.2% (inactive).
With `COc1cccc(Sc2ccc([N+](=O)[O-])c3no[n+]([O-])c23)c1` the growth was 55.4% (inactive).
In the case of `CC(C)COC(=O)COC(=O)OCCOCCOC(=O)OCC(=O)OCC(C)C`, the growth is reported as 101% (inactive).
`CC(=O)Cc1ccc(-c2ccccc2)cc1` was tested, and the growth was 101% (inactive).
`CCOc1ccc2[nH]c(=S)sc2c1` was tested, and the growth was 97.9% (inactive).
In the case of `CC1CC(O)C2C3(C)CCCC2(COC3=O)C12CCC1(CCOC1=O)O2` (stereo unspecified), the growth is reported as 122% (inactive).
With `COc1ccc(OC)c(/C=C2\CCc3ccccc3C2=O)c1` the growth was 73.9% (inactive).
In the case of `Oc1ccccc1-c1nnco1`, the growth is reported as 104% (inactive).
